Results on 19 compounds are retold here after PubChem BioAssay (Tox21).

Records with an inconclusive call do not appear. Entries that show only a call come without a potency. The source made the active and inactive calls. Calls follow the shape of the dose curve; as a rule, active = well fitted cell-killing curve with a large enough effect in the repeat runs; inconclusive = weak or mixed curves, or effect the other way; inactive = flat fitted curve, though single readings scatter.
Potency is read from the fitted curve at half-maximal effect.

The nature of this assay: cAMP Responsive Elements (CRE) small molecule agonists, cell-based qHTS assay: qHTS cell viability counter screen (AID 2060914). Also: nearly all actives have a fitted effect of over 50% in size. The conditions noted are these: CRE-bla HEK293T viability, CellTiter-Glo luminescence, 5 h; series mostly up to 92.4 µM. Put shortly:
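Cells are seeded and incubated 18 h, treated with compounds in DMSO for 3 h, read for the bla reporter, then given CellTiter-Glo; luminescence is measured after 30 min at room temperature.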
For orientation: Quantitative high-throughput screening tests each substance at several concentrations.
Consider `CC(=O)Oc1ccc(C2(c3ccc(OC(C)=O)cc3)C(=O)Nc3ccccc32)cc1`, for which the Potency entry is “inactive”. For `CCC(C(=O)O)c1ccc(N2Cc3ccccc3C2=O)cc1` (centres undefined), the Potency result was “inactive”. Turning to `CS(=O)(=O)c1ccc(-c2cn3ccccc3n2)cc1`, the Potency result is “inactive”. In the case of `CCn1ccnc1CC1COc2ccccc2O1` (centres undefined), the Potency entry was “inactive”. `CC(CN=Cc1ccccc1O)N=Cc1ccccc1O` (centres undefined): the Potency entry is “inactive”. To `Cc1ccc(S(=O)(=O)NC(=O)NC2CCCCCCC2)cc1` belongs “inactive”; to `CC(C)COC(=O)c1ccc(O)cc1`, “inactive”. Take `C=C(C)C(=O)OCCOP(=O)(O)O`: the Potency entry is “inactive”.

For `Cc1cc(C)cc(OCC2CNC(=O)O2)c1` (centres undefined), the Potency result is “inactive”. For the compound `C(=C\c1ccccc1)/c1ccccc1`, the Potency result was “inactive”. In the case of `OC[C@@H](O)[C@H](O)[C@@H](O)[C@@H](O)CO`, the Potency entry was “inactive”. Regarding `CCCOCCOCCO`, the Potency entry was “inactive”. Consider `O=C(O)Cc1cc(I)c(Oc2cc(I)c(O)c(I)c2)c(I)c1`, for which the Potency entry was “inactive”.

Regarding `C=CC(=O)CC`, the Potency entry is “inactive”. `Cc1cc(O)c(C(C)(C)C)cc1C(C)(C)C`: the Potency was 48.6 µM (active). As to `COC(=O)c1cc(C(=O)OC)cc(S(=O)(=O)O)c1`, the Potency result is “inactive”.

On to `OC(CCl)CCl`, for which the Potency entry was “inactive”. For the compound `CCCCCCCCCO`, the Potency result was “inactive”. With `C=CC(C)(CCC=C(C)C)OC(C)=O` (centres undefined), the Potency result was “inactive”.
